# Measurements reported in PubChem BioAssay (NCATS).
# Unmarked numbers belong to inactive results. Results filed as inconclusive are left out. Where a call stands in place of a potency, no number is given. Active and inactive are the calls of the source. The call rests on the fitted dose curve; in most records, active means well fitted curve in the direction sought with a large enough effect; inconclusive means small, poorly fitted or top-dose-only effect, or another doubt; inactive means no such curve, though single readings can be large; an effect the other way counts as inactive or inconclusive.
# Experiments:
# [1] = biological target: Glutathione peroxidase 1 (Homo sapiens) (UniProt P07203); experiment: Primary qHTS Assay for Inhibitors of Recombinant Selenoprotein Glutathione Peroxidase 1 (GPX1) (AID 1845191); further: nearly all actives have a fitted effect of over 65% in size
# Procedure, shortened: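 NADPH consumption tracked by fluorescence at 340/450 nm between t=0 and t=15 min, room temperature. Final mix: 10 nM GPX1, 100 nM glutathione reductase, 1 mM GSH, 0.5 mM NADPH, 0.5 mM cumene hydroperoxide, 0.01% BSA; 30 min compound–enzyme preincubation.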
# [2] = biological target: Phospholipid hydroperoxide glutathione peroxidase GPX4 (Homo sapiens) (UniProt P36969); experiment: Primary qHTS Assay for Inhibitors of Recombinant Selenoprotein Glutathione Peroxidase 4 (GPX4) (AID 1845192); further: nearly all actives have a fitted effect of over 65% in size; on activity change, negative = inhibition: series mostly up to about 50 µM
# Procedure, shortened: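 NADPH consumption followed by fluorescence at 340/450 nm, t=0 and after 15 min at room temperature. Reaction started with cumene hydroperoxide (0.5 mM final) after 30 min compound–GPX4 preincubation; final 200 nM GPX4, 100 nM GR, 1 mM GSH, 0.5 mM NADPH.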
# [3] = biological target: Luciferin 4-monooxygenase (Photinus pyralis) (UniProt P08659); experiment: Primary firefly luciferase (FLuc) qHTS assay for identification of artifact compounds. (AID 1845220); further: nearly all actives have a fitted effect of over 60% in size; on activity change, negative = inhibition: series mostly up to about 54 µM
# Procedure, shortened: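 FLuc 10 nM; luciferin 10 uM; ATP 10 uM; Tris-acetate pH 7.6, Mg-acetate 10 mM; 15 min RT preincubation; 5 min reaction; luminescence.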
# [4] = Primary fluorescence-based thiol-reactive (MSTI) qHTS assay for identification of artifact compounds. (AID 1845221); further: nearly all actives have a fitted effect of over 65% in size; further: potency means the concentration at half of the fitted maximal effect;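 on activity change, negative = thiol reactive: series mostly up to about 54 µM; thiol-reactive compounds lower the probe fluorescence signal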
# Procedure, shortened: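 In PBS pH 7.4 with 2% DMSO, each compound met 4 uM MSTI for one hour at ambient temperature, shielded from light, before fluorescence detection.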
# [5] = tested on: Nanoluciferase (engineered Oplophorus gracilirostris luciferase); experiment: Primary Nanoluciferase (NLuc) qHTS assay for identification of artifact compounds. (AID 1845222);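 further: NLuc secreted into diluted conditioned medium of S16 cells; series mostly up to about 54 µM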
# Procedure, shortened: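 NLuc from S16 cell medium (1:55) plus test compounds, 15 min, room temperature. Luminescence after Nano-Glo (1:100) addition, 5 min.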
# [6] = Primary redox qHTS assay for identification of artifact compounds. (AID 1845223)
# Procedure, shortened: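 Redox-cycling detection via DTT (250 uM final) oxidation coupled to Amplex Red (25 uM)/HRP (250 mU/mL) in HBSS. 15 min preincubation plus 30 min after DTT, room temperature. Ex/Em 525/598 nm; 4-parameter Hill fit against DMSO and 10 uM DA3003.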
# Chain of Glutathione peroxidase 1 (Homo sapiens) (P07203 whole entry, looked up): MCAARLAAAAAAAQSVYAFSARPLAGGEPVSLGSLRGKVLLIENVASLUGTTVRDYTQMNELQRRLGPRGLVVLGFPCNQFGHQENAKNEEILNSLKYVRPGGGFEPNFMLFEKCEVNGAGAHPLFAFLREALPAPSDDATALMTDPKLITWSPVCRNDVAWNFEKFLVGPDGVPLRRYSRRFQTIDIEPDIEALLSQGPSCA
# Chain of Phospholipid hydroperoxide glutathione peroxidase GPX4 (Homo sapiens) (P36969 whole entry, looked up): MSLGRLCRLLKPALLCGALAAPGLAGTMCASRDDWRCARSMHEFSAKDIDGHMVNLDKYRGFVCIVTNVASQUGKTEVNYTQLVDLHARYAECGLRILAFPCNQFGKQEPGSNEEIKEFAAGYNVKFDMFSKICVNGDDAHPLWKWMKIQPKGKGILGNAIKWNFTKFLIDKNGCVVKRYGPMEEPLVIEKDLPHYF
SMILES,Potency [1],Potency [2],Potency [3],Potency [4],Potency [5],Potency [6],outcome [1],"activity change, negative = inhibition [2]","activity change, negative = inhibition [3]","activity change, negative = thiol reactive [4]","activity, negative = inhibition [5]",redox activity (% of DA3003) [6]
C[C@@H]1O[C@@H](OC[C@H]2O[C@@H](OC(CCCCc3ccc(O)cc3)CCc3ccc(O)cc3)[C@H](O)[C@@H](O)[C@@H]2O)[C@H](O)[C@H](O)[C@H]1O (some centres undefined),inactive,inactive,inactive,7.93 µM (active),inactive,inactive,–,–,–,–,–,–
CC(=O)c1cc2c(cc1O)OC(C)(C)C=C2,inactive,inactive,inactive,inactive,inactive,inactive,–,–,–,–,–,–
C=C1C(O)C(O)C2(CC3C(C)=CCC4C(C)(CO)CCCC34C)OC2C1O (centres undefined),inactive,inactive,inactive,inactive,inactive,inactive,–,–,–,–,–,–
Cc1cccc(Oc2cnc(=O)[nH]c2)c1,inactive,inactive,inactive,inactive,inactive,inactive,–,–,–,–,–,–
CCOc1ccc(S(=O)(=O)n2c(C)nc3ccccc32)cc1,inactive,inactive,inactive,inactive,inactive,inactive,–,–,–,–,–,–
C[C@@H]1O[C@@H](O[C@H]2[C@H](OC(=O)[C@]34CCC(C)(C)C[C@H]3C3=CCC5[C@@]6(C)C[C@H](O)[C@H](O[C@@H]7O[C@H](CO)[C@@H](O)[C@H](O)[C@H]7O)[C@@](C)(CO)C6[C@H](O)C[C@@]5(C)[C@]3(C)C[C@H]4O)OC[C@H](O)[C@@H]2O)[C@H](O)[C@H](O)[C@H]1O[C@@H]1OC[C@@H](O)[C@H](O[C@H]2OC[C@](O)(CO)[C@H]2O)[C@H]1O (some centres undefined),–,–,–,–,–,–,inactive [at 9.52 µM],1.35% [at 9.73 µM],2.14% [at 11.6 µM],482% [at 11.5 µM],4.86% [at 11.6 µM],4.44% [at 11.5 µM]
CC(C)(C)Nc1nc2cc(Cl)c(Cl)cc2nc1S(C)(=O)=O,inactive,inactive,inactive,inactive,inactive,inactive,–,–,–,–,–,–
O=C(O)CC1CCC(c2ccc(-c3ccc4nc(C(=O)NCc5ccc(OC(F)(F)F)cc5)cn4c3)cc2)CC1 (centres undefined),inactive,inactive,inactive,inactive,inactive,inactive,–,–,–,–,–,–
CS(=O)(=O)N1CCC(NC(=O)c2[nH]ncc2NC(=O)c2c(Cl)cccc2Cl)CC1,inactive,inactive,inactive,inactive,inactive,inactive,–,–,–,–,–,–
